Compounds without any hit were thinned out: in the full panel of roughly 83,000, 20% have a hit.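 Growth was measured after 48 h exposure to one concentration of compound in 96-well plates. Values under 10 count as active.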 A number with no mark means an inactive call. Calls of active or inactive are those of the source.
These compounds were tested on MDA-MB-435 melanoma (assay: NCI-60 one-dose screen, 48 h (100 = growth as untreated, 0 = no growth, -100 = all killed)). Conditions: 10 µM unless noted.

Row | SMILES | growth
1 | O=C(CCn1c[n+](CC(=O)c2ccc(-c3ccccc3)cc2)c2ccccc21)Nc1cccc2cccnc12 | 32.2%
2 | O=S(=O)(NCCNc1nccc(-n2cnc3ccccc32)n1)c1ccc(Cl)cc1 | 100%
3 | O=C1CCCc2nc(Nc3ccc(S(=O)(=O)Nc4ccc([N+](=O)[O-])cc4)cc3)ncc21 | 104%

These compounds were tested on SW-620 colon in the same assay as above. Conditions: 10 µM unless noted.

Row | SMILES | growth
4 | Cc1nn(-c2ccccc2)c2ncnc(N/N=C/c3cccc(O)c3)c12 | 34%
5 | C=C1CC[C@@H]2[C@]3(C)COC(c4ccccc4)O[C@@H]3CC[C@@]2(C)[C@@H]1C/C=C1/C(=O)OC[C@H]1O (stereo partly drawn) | 49.7%
6 | CN(C)CCNC(=O)c1ccc(-c2nc3ccc4[nH]ncc4c3c3c2CCC3)cc1 | 3.38% (active)
7 | Fc1ccc(-c2cc3nc(C(Cl)Cl)nc(-c4ccc(F)cc4)n3n2)cc1 | -29.3% (active)
8 | C=C(C=O)[C@@H]1CC[C@]2(C)[C@H](C(=O)C=C3[C@H]4C[C@](C)(C(=O)OC)CC[C@]4(C)CC[C@]32C)[C@@]1(C)CCC#N | 4.74% (active)
9 | CCc1ccc(SC2c3ccc(N(CC)CC)cc3Oc3nc(N)c(C#N)c(N)c32)cc1 (stereo not drawn) | -24.8% (active)
10 | CCOC(=O)C1=NNC(c2ccc(Cl)cc2)C1C(=O)N1C(=S)NC(=O)C1CC(C)C (stereo not drawn) | 95.3%
11 | C#CCn1cccc1CNc1ccc(OC)cc1 | -36.2% (active)
12 | NC(N)=Nc1ccc(Oc2cccc(NC(N)=Nc3ccc(Br)cc3)c2)cn1 | 76%
13 | CC1(C)CC[C@]2(CN)CC[C@]3(C)C(=CC[C@@H]4[C@@]5(C)CCCNC(C)(C)[C@@H]5CC[C@]43C)[C@H]2C1 | 102%

Source: PubChem BioAssay (NCI)
